Hits are enriched below; roughly 3.6% of the tested compounds scored in any of these assays.
BoNT F protease: BoNT F light chain protease inhibition; Multiplex microsphere protease cleavage assay, flow cytometry; inhibition, % at 10 µM; actives 0.22% (n = 360,000); AID 588497; in the data active = inhibition above about 35%, passing the limit was not always enough; inconclusive = no clear call, values can overlap the other calls
BoNT-A LC inh2: BoNT A light chain protease inhibition; inhibition, % at 10 µM; multiplex microsphere protease substrate cleavage, flow cytometry; actives 0.17% (n = 360,000)
Bead autofluor: flagged as autofluorescent in microsphere protease counterscreen; fluorescence intensity (concentration not given with the values); compound autofluorescence counterscreen, microsphere flow cytometry; active compounds read high; actives 3.1% (n = 360,000); in the data active = fluorescence intensity above about 16000; inconclusive = no clear call, values can overlap the other calls
Anthrax LF prot: inhibitors of Bacillus anthracis lethal factor protease; P15917; multiplex microsphere protease cleavage assay, LF; inhibition, % at 10 µM; actives 0.12% (n = 360,000); AID 588501
MazEF act: increases E. coli MazEF RNase cleavage of RNA; P0AE70; FAM/BHQ RNA-DNA oligo cleavage fluorescence, 5 h; activation, % at 20 µM; actives 0.32% (n = 350,000); AID 504720; in the data active = activation above about 50%
Target sequence (P0AE70 whole entry, looked up): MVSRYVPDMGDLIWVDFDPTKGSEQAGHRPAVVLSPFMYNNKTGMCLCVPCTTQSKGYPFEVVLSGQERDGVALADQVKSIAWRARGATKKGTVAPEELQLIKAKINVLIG
BoNTA LC inh 1: blocks botulinum neurotoxin A light chain protease; actives 3% (n = 720); shares compounds with BoNT F protease; multiplex microsphere protease assay, flow cytometry; inhibition, % at 10 µM; in the data active = inhibition above about 32%
BoNT-F LC CP1: inhibitors of Botulinum neurotoxin F light chain protease; shares compounds with BoNT F protease; multiplex microsphere protease cleavage assay, flow cytometry; inhibition, % at 10 µM; 720 tested, under 10 active; call rule not given here
Anthrax LF CP1: inhibitors of Bacillus anthracis lethal factor protease. shares compounds with BoNT F protease. multiplex microsphere protease cleavage assay, LF. inhibition, % at 10 µM. 720 tested, under 10 active; call rule not given here
Numbers stand for hits; i = inactive; ? = inconclusive; nt = not tested or not shown; + = active, no number. Rule as the data show it, unless noted: active = inhibition above about 30%; inconclusive = no clear call, values can overlap the other calls; inactive = below that.

SMILES	BoNT F protease	BoNT-A LC inh2	Bead autofluor	Anthrax LF prot	MazEF act	BoNTA LC inh 1	BoNT-F LC CP1	Anthrax LF CP1
CCCNC(=O)C1(C)CCN(C(=O)c2cccnc2Oc2ccccc2)C1 (stereo not given)	i	i	i	i	nt	nt	nt	nt
CCc1cc(C(=O)NNC(=S)NCc2ccccc2)cs1	i	i	i	i	i	nt	nt	nt
COC(=O)C(Cc1cccc(C)n1)(c1ccccc1)c1ccccc1	i	i	i	i	i	nt	nt	nt
O=C(Nc1cccc2nsnc12)c1cc2c(cc1Cl)Sc1nccn1S2(=O)=O	i	i	i	i	i	nt	nt	nt
CCC(C)(C)n1nnnc1C(c1cc2ccc(OC)cc2[nH]c1=O)N1CCCCC1 (stereo not given)	i	i	i	i	i	i	i	i
O=C(Nc1ccc(N2CCCCC2)cc1)c1ccccc1	i	i	i	i	i	nt	nt	nt
Cc1cc(C(=O)O)sc1C	36	i	i	i	i	i	i	i
CC(=O)N1N=C(c2cccs2)CC1c1cccc([N+](=O)[O-])c1 (stereo not given)	i	i	i	i	i	nt	nt	nt
COc1cccc(OCCNC(=O)c2cc(OC)c(OC)c(OC)c2)c1	40	i	i	i	i	i	i	i
O=C(CC(=O)Nc1ccccc1F)Nc1ccccc1F	i	i	i	42	i	i	i	i
O=[N+]([O-])c1cccc(S(=O)(=O)N2CCCC2)c1	i	i	i	i	i	i	i	i
CCN(CC)CCCn1c(SCC(=O)NCC2CCCO2)nc2ccccc2c1=O (stereo not given)	i	i	?	i	i	nt	nt	nt
CCN(CC)S(=O)(=O)c1ccc(N2CCOCC2)c(NC(=O)c2cc3ccccc3o2)c1	i	i	i	i	i	nt	nt	nt
CCOc1ccc(NC(=O)CCSc2nnc(C)s2)cc1	i	i	i	i	i	nt	nt	nt
Cc1nc2cc(F)ccc2n1C1CCN(Cc2nnnn2CCc2ccccc2)CC1	42	i	i	i	i	i	i	i
CCN(CC(=O)Nc1ccccc1C(F)(F)F)C(=O)c1ccc(N2CCCC2=O)cc1	nt	nt	nt	nt	i	nt	nt	nt
COc1ccc(/C=C/C(=O)N2CCC(c3ccccc3)C2)cc1 (stereo not given)	i	i	i	i	i	nt	nt	nt
O=C(CN1CCOCC1)Nc1ccc(Cl)cn1	i	i	?	32	i	i	i	i
CCc1nc2c(OCc3ccc(OC(F)F)cc3)cccn2c1N(C)C(=O)c1cccs1	i	i	i	i	nt	nt	nt	nt
C=CCn1c(SCC(=O)NCc2ccco2)nc2ccccc2c1=O	i	i	i	i	i	nt	nt	nt
O=[N+]([O-])c1ccccc1OCCOc1ccccc1[N+](=O)[O-]	i	i	i	i	i	nt	nt	nt
CCNC(=O)CC1C(=O)N(c2ccc(C)cc2)C(=O)N1CCOC (stereo not given)	36	i	i	i	i	i	i	i
c1ccc2c(C3=NNC(=NC4CC4)SC3)c[nH]c2c1	i	41	i	i	i	i	i	i
Cc1ccc(C(=O)NC(C)c2ccc3c(c2)OCO3)s1 (stereo not given)	i	i	i	i	i	nt	nt	nt
O=C(CSc1nnc(COc2ccc(Cl)cc2)o1)N(c1ccccc1)C1CCS(=O)(=O)C1 (stereo not given)	i	i	i	i	i	nt	nt	nt
SMILES	BoNT F protease	BoNT-A LC inh2	Bead autofluor	Anthrax LF prot	MazEF act	BoNTA LC inh 1	BoNT-F LC CP1	Anthrax LF CP1
CCOC(=O)c1ccc(N2C(=O)c3n[nH]c(C)c3C2c2ccco2)cc1 (stereo not given)	i	i	i	i	i	nt	nt	nt
CCOc1ccccc1N1CCN(Cc2ccc(Br)s2)CC1	i	i	i	i	i	nt	nt	nt
O=C(O)c1ccc(NS(=O)(=O)c2cccc(C(=O)Nc3ccc(Br)cc3)c2)cc1	?	i	i	31	i	i	i	i
O=C(NCc1ccccc1)c1noc2c1CCCC2	35	i	i	i	i	i	i	i
COc1ccccc1C(C(=O)NCc1ccccc1)N(C(=O)c1csnn1)C1CC1 (stereo not given)	i	i	i	i	i	nt	nt	nt
CCc1ccc(C(=O)CN2C(=O)C(C)N(c3ccc(C)cc3)C2=O)cc1 (stereo not given)	50	i	i	i	i	i	i	i
Nc1c(C(=O)NC2CCCC2)c2nc3ccccc3nc2n1CC1CCCO1 (stereo not given)	i	31	i	i	i	i	i	i
COc1ccccc1NC(=O)Cn1nnc(C(=O)Nc2ccccc2)c1N	i	i	i	i	i	nt	nt	nt
CC(C)n1nnnc1C1c2ccccc2C(=O)N1CCCN1CCOCC1 (stereo not given)	i	i	i	i	nt	nt	nt	nt
Cc1ccc(CSC2=Nc3ccccc3C3=NC(=O)CN23)cc1	36	i	i	i	i	i	i	i
O=C(Nc1ccc(S(=O)(=O)Nc2ccccn2)cc1)c1cccc(Cl)c1	36	i	i	i	i	i	i	i
Cc1ccc(S(=O)(=O)N(CC(=O)NCc2ccncc2)Cc2ccccc2F)cc1	35	i	i	i	i	i	i	i
O=C(Nc1ccccc1C(=O)O)c1cc(S(=O)(=O)Nc2cccc(F)c2)ccc1Cl	?	i	i	i	i	i	i	i
CC(C)c1ccc2nc3sc(C(=O)N4CCc5ccccc5C4)c(N)c3cc2c1	i	i	i	i	i	i	i	i
Cc1ccc(/C=C/C(=O)Nc2cc(=O)n(C)c(=O)n2C)o1	i	i	i	i	i	nt	nt	nt
COc1ccc(OC)c(NC(=O)Cc2nn(C)c(=O)c3ccccc23)c1	i	i	i	i	i	nt	nt	nt
CC(C)n1c2ccccc2c2nc3ccccc3nc21	i	55	i	i	i	i	i	i
COc1ccc(-c2oc(=O)n(C)c2-c2ccc(OC)cc2)cc1	90	i	i	i	i	i	i	i
O=C(c1ccccc1)N1CCN(Cc2cccc(Oc3ccccc3)c2)CC1	38	i	i	i	i	i	i	i
CC(=O)N1CCN(S(=O)(=O)c2cccc(C(=O)Nc3ccc(F)c(F)c3)c2)CC1	i	i	i	i	i	nt	nt	nt
CC(=O)CC(=O)Nc1ccc(C(N)=O)cc1	i	i	i	i	i	nt	nt	nt
O=S(=O)(Nc1ncccn1)c1ccc(Cl)cc1	nt	nt	nt	nt	i	nt	nt	nt
COC(=O)c1ccc(C(=O)O)nc1	i	i	i	i	i	nt	nt	nt
COc1cccc(OC)c1C(=O)NCc1ccco1	i	i	i	i	i	nt	nt	nt
COc1nc(N)nc(NC(=O)c2cccs2)c1N=O	i	i	i	i	i	nt	nt	nt
Nc1ccc(S(=O)(=O)Nc2nccc(/C=C/c3cccc(Br)c3)n2)cc1	37	i	i	i	i	i	i	i
CC(=O)NCCC(=O)N1CCCC(N2CCN(c3cccc(Cl)c3)CC2)C1 (stereo not given)	42	i	i	i	i	i	i	i
